# Only some compounds are listed: those with a hit (about 2% of all), similar ones and a draw of the others.
# CHT allo act = CHT positive allosteric modulators, primary screen, cell-based, membrane potential dye, choline EC20; AID 488977, 2010; B-score at 10 µM; High affinity choline transporter 1 (Homo sapiens), Q9GZV3; CHT-expressing cells; hits give high values; LV-AA mutant CHT in HEK293 cells; actives 0.49% (n = 310,000);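 active means initial fluorescence not abnormally high and integrated response B-score, plate-corrected, over 3 SD above library mean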
# TAG inh = inhibitors of triacylglycerol accumulation, primary screen, cell-based, uHTS, fluorescence, H9c2; H9c2 cells, Nile Red lipid (TAG) fluorescence; cells loaded with 200 µM oleic acid; inhibition, % at 12.5 µM; actives 0.66% (n = 230,000); AID 651582, 2012;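 active means pattern-corrected inhibition of lipid staining of at least 50% with the nuclear-stain viability signal not falling by more than 50%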;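 further: 0% = DMSO wells and 100% = triacsin C control wells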
# CHT block = inhibitors of human choline transporter CHT; High affinity choline transporter 1 (Homo sapiens), Q9GZV3; CHT-expressing cells, membrane potential dye, choline response; hits give low values; B-score at 10 µM; actives 0.86% (n = 310,000); AID 488975, 2010;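 active means B-score over 3 SD under the library average, and starting fluorescence ratio not unusually high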;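 further: choline stimulus applied at its EC90 after an EC20 pre-addition; B-score computed on integrated fluorescence ratio after choline addition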
# Kir21 inh = inhibitors of mouse Kir2.1 inward-rectifier potassium channel. B-score at 10 µM. HEK293-Kir2.1, FluxOR thallium flux fluorescence; hits give low values. Inward rectifier potassium channel 2 (Mus musculus), P35561. actives 0.85% (n = 310,000);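 active means fluorescence ratio B-score at or below minus 3 SD of library scores, with starting-brightness B-score within 2 SD, cut at about -4.2 in these data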;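 further: channel flux triggered by added potassium and thallium sulfate stimulus; B-score of peak minus minimum fluorescence over baseline after thallium stimulus; more negative B-score means stronger Kir2.1 block with less thallium influx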
# Target sequence (P35561 whole entry, looked up): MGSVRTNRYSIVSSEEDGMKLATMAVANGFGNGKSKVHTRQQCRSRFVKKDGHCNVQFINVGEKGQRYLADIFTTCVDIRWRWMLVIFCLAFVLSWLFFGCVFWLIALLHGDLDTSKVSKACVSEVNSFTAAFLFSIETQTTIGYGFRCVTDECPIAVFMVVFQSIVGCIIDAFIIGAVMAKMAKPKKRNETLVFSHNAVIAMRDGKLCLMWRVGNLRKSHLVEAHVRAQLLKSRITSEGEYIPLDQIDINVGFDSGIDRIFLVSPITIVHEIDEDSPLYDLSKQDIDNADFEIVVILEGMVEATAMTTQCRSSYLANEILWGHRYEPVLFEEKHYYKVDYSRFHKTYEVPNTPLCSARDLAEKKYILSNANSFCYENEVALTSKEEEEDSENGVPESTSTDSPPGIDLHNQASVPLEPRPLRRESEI
# CHT block conf = CHT inhibitors, confirmation, cell-based, membrane potential dye, duplicate; shares compounds with CHT block; CHT-expressing cells, choline membrane potential dye; LV-to-AA substituted CHT, HEK293 cells; CHT activity remaining % of control (hits give low values), % at 10 µM; actives 70% (n = 2,400); AID 493221, 2011;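 active means choline transporter activity left, mean of duplicates at 10 µM, below buffer-only control mean minus 3 SD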;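 further: depolarization triggered by choline at its EC90 following an EC20 pre-addition; 0% = hemicholinium-3 full block and 100% = buffer-only control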
# HEK293 MPD ctr = membrane potential effects in parental HEK293, counter-screen for CHT inhibitor project, cell-based, membrane potential dye; choline response; active = decrease or increase beyond buffer ±3SD; membrane potential ratio readout (active if shifted either direction beyond buffer ±3SD; no single direction) at 10 µM; actives 4% (n = 2,400); shares compounds with CHT block;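 further: parental cells lack the transporter so any hit is non-specific; ratio is peak minus trough fluorescence over baseline after EC90 choline challenge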
# * hit, by the source's call; i = inactive; x = no result shown.
SMILES,CHT allo act,TAG inh,CHT block,Kir21 inh,CHT block conf,HEK293 MPD ctr
COc1ccc(C2SCC(=O)N2CCc2ccc(OC)c(OC)c2)cc1 (stereo unspecified),i,x,-6.01*,-0.98,42.5%*,i
CCCCOC(=O)c1ccc(NC(C)=O)cc1,i,11.5,i,0.17,x,x
CCCNC(=O)c1ccc(COc2ccc(C)cc2)o1,i,x,-5.02*,0.59,51.9%*,i
COc1ccc(OCC(=O)Nc2c(C(=O)N3CCC(N4CCCCC4)CC3)oc3ccccc23)cc1,i,x,i,-1.76,x,x
COc1ccc(N2CCN(C(=O)CCNS(=O)(=O)c3ccccc3)CC2)cc1,i,10.8,i,-0.7,x,x
OCCn1cnc2c(SCc3ccccc3)ncnc21,x,8.5,x,x,x,x
Cc1cc(=O)[nH]c(SCC(=O)/C=C2\N(C)c3ccccc3C2(C)C)n1,i,x,-5.02*,-0.97,69.1%*,i
CCN(CC)CCNCC1C(=O)O[C@@H]2C[C@@]3(C)CCC[C@H](C)C3=C[C@H]12 (stereo partly specified),i,x,i,-0.64,x,x
CCc1ccc(NC(=O)CSc2nnc(CNC(=O)c3ccc(OC)cc3)o2)cc1,i,x,i,1.12,x,x
CC1CCN(c2nc3nonc3nc2Nc2ccc(F)cc2)CC1,i,-11.9,-5.44*,-1.1,i,i
COc1ccccc1Nc1c2c(nc3ccccc13)CCC2,i,x,i,-0.76,x,x
O=C(CN(Cc1ccco1)C(=O)CNS(=O)(=O)c1ccc(F)cc1)NCc1ccco1,i,x,i,-1.36,x,x
CC1=NN(C(=O)CSCc2ccccc2)C(O)(c2ccc(Cl)cc2)C1 (stereo unspecified),i,-20.0,-6.51*,-2.11,i,i
O=C(O)c1cc([N+](=O)[O-])ccc1NCc1ccccn1,i,3.7,i,x,x,x
CCN1CCN(c2ncnc3scc(-c4ccc(C)cc4)c23)CC1,i,x,-9.88*,-1.09,22.2%*,i
COc1ccccc1NS(=O)(=O)c1ccc(C(=O)NCc2ccco2)cc1,x,-8.5,x,x,x,x
CN1CCCC1CCNS(=O)(=O)c1ccc(Br)cc1 (stereo unspecified),i,-6.4,i,-0.82,x,x
CCOC(=O)Cn1c(=N)n(CCOc2ccc(OC)cc2)c2ccccc21,i,3.4,i,0.58,x,x
COc1ccccc1NC(=O)/C(=C/c1ccncc1)NC(=O)c1ccccc1,i,x,i,2.4,x,x
CC(=O)OC1CC2(C)C(=O)CCC2C2CCc3cc(O)ccc3C12 (stereo unspecified),i,x,-8.13*,1.37,28.4%*,i
O=C(Cn1ncc2c3ccccc3n(Cc3ccccc3)c2c1=O)NCCN1CCOCC1,i,x,-14.8*,-0.66,6.6%*,i
CN(CCc1ccccc1)C(=O)c1cc(COc2ccc(F)cc2Cl)on1,i,x,i,-0.71,x,x
CN(CC(=O)Nc1cccc(F)c1)C(=O)c1ccc2c(c1)CC(c1ccccc1)OC2=O (stereo unspecified),x,5.6,x,x,x,x
CC(C)(C)Nc1nc(Cl)nc(N(C#N)CN2C(=O)c3ccccc3S2(=O)=O)n1,i,-3.2,-5.64*,-1.82,57.2%*,i
CCc1nc(SCC(=O)N2CCOCC2)c2c(=O)n(C)c(=O)n(C)c2n1,i,2.7,i,2.25,x,x
SMILES,CHT allo act,TAG inh,CHT block,Kir21 inh,CHT block conf,HEK293 MPD ctr
CCN(CC)C(=O)C(C)OC(=O)COc1ccc(Cl)cc1C (stereo unspecified),i,x,i,2.15,i,i
CCN1CCN(C(=O)C2=CC(c3ccc(C)cc3)=NS(=O)(=O)N2C)CC1,i,0.5,-6.57*,1.6,i,i
COc1ccc(CCNC(=O)Cc2ccc(NC3=NC4CS(=O)(=O)CC4S3)cc2)c(OC)c1 (stereo unspecified),i,0.5,i,2.47,x,x
Cn1c(SCC(=O)N2CCN(c3ccccc3)CC2)nnc1-c1ccccc1,i,-6.9,-5.27*,0.18,61.6%*,i
Cc1onc(-c2ccccc2)c1C(=O)OCC(=O)Nc1cccc(Cl)c1,x,-92.5,x,x,x,x
O=C(O)c1ccc(/C=C2\COc3ccccc3C2=O)cc1,i,x,-6.76*,-2.81,33.4%*,i
CSc1cccc(NC(=O)Cc2ccccc2[N+](=O)[O-])c1,i,2.9,i,0.26,x,x
CCCCc1nc(NCCO)c(C#N)c2c1CCCC2,i,-13.8,-5.91*,-0.36,i,i
O=[N+]([O-])c1ccc(O)c(/C=N/n2cnc3ccccc32)c1,i,x,-5.01*,-0.17,i,i
Cc1cc(=O)oc(C)c1C(=O)Nc1cccnc1Cl,i,-1.8,i,-0.02,x,x
CCc1ccc2c(c1)C1(NN=C(c3ccc(C)cc3)S1)C(=O)N2 (stereo unspecified),i,-13.6,-5.87*,2.67,66.8%*,i
CCn1c(=O)cc(SCC(=O)Nc2ccc(OC)c(OC)c2)c2ccccc21,i,4.9,-5.98*,-0.38,i,i
Cc1c(NC(=O)CSc2nnc(C(C)Oc3ccc(Cl)cc3)n2-c2ccccc2)c(=O)n(-c2ccccc2)n1C (stereo unspecified),i,x,-10*,-0.9,21.8%*,i
O=C(COc1ccccc1)Nc1c(C(=O)N2CCC(N3CCCCC3)CC2)oc2ccccc12,i,x,-7.48*,-0.43,36.7%*,3.69*
NC(=O)c1cccc(-c2ccnc3c2CC(C(=O)NCc2ccco2)O3)c1 (stereo unspecified),x,38.7,x,x,x,x
CCc1ccccc1-n1nnc(-c2ccccc2)n1,i,x,-5.45*,-0.83,i,i
NNC(=O)c1ccc(CN2CCCCC2)o1,i,x,-5.89*,-0.03,i,i
COc1cccc(NC(=O)CSc2nc3c(sc4ccccc43)c(=O)n2CCN(C)C)c1,i,-3.3,i,-0.65,x,x
COc1ccccc1OC(C)c1nnc(SCC(=O)Nc2c(C)n(C)n(-c3ccccc3)c2=O)n1-c1ccccc1 (stereo unspecified),i,x,i,0.41,x,x
